Assay outcomes: PubChem, several laboratories
PAX8 reporter: lowers PAX8-driven luciferase in RMG-I cells. RMG-I TPO-luciferase reporter, SteadyGlo, 24 h. inhibition, % at 12.6 µM. actives 1.2% (n = 360,000). AID 652154;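 active = mean replicate inhibition at least 60% with every replicate also reaching 60%; inconclusive = only one of the two criteria is met; inactive = mean below 60% and not all replicates reaching 60%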;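 note: luciferase light reporting Pax8 driven TPO promoter activity; plate controls were median of neutral control wells for no effect and mitoxantrone controls for full effect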
LMP1 NFkB inh: reduces LMP1-driven NF-kappaB luciferase signal | LMP1-induced NF-kappaB luciferase reporter cells, luminescence | inhibition, % at 12.5 µM | actives 0.69% (n = 350,000) | AID 504558; in the data active = inhibition above about 41%; inconclusive = no clear call, values can overlap the other calls;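 note: 0% = neutral control wells and 100% = reference inhibitor control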
EWS-Fli block: blocks EWS/Fli oncoprotein-driven transcription; A673 NR0B1-luciferase reporter, viability-normalised; inhibition, % at 12.6 µM; actives 0.67% (n = 350,000); AID 651661;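 active = mean inhibition of at least 50% after viability correction, with every replicate also passing that limit; inconclusive = mean reaches 50% but only one of two replicates passes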;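 note: firefly luciferase signal divided by Alamar Blue viability fluorescence both relative to DMSO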
TWEAK-Fn14 inh: TWEAK-Fn14 signaling inhibition; TWEAK-stimulated Fn14 reporter cells, luciferase luminescence, 8 h; inhibition, % at 10 µM; actives 2% (n = 360,000); AID 1159606; in the data active = inhibition above about 50%
LGR2 inh: blocks bursicon-induced cAMP signaling via Drosophila LGR2. HEK293 LGR2, CRE-luciferase, bursicon-stimulated, 4 h. inhibition, % at 9.99 µM. actives 0.35% (n = 380,000);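 active = drop in luminescence signal, shown as inhibition above about 50% in the replicate tests, limit read from the data, passing the limit was not always enough; inconclusive = probably only some replicates passing the limit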;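 note: agonist challenge used bursicon conditioned medium at about half maximal strength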
TROY signal inh: blocks TROY-dependent signaling in reporter cells; AID 1347056; Q293 LMP1-TROYcd NF-kB luciferase reporter, 4 h; inhibition, % at 10 µM; actives 0.98% (n = 360,000);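 active = compounds whose plate-normalised and pattern-corrected inhibition of the luciferase reporter signal at the single screening dose is 50% or more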
* hit, by the source's call; u = inconclusive; x = not tested or not shown; ! = a repeat was not active. Only some compounds are listed: those with a hit (about 3.2% of all), similar ones and a draw of the others.

SMILES | PAX8 reporter | LMP1 NFkB inh | EWS-Fli block | TWEAK-Fn14 inh | LGR2 inh | TROY signal inh
C[C@@H]1CCCCO[C@H](CN(C)Cc2ccc(C(F)(F)F)cc2)[C@@H](C)CN([C@H](C)CO)C(=O)c2cc(NC(=O)Nc3ccc(C(F)(F)F)cc3)ccc2O1 | -9 | x | -11 | x | 11 | x
Cn1c(N)c(C(=O)CSc2nn(-c3ccc(F)cc3)c(=S)s2)c(=O)n(C)c1=O | -6 | 11 | 15 | 60* | -4 | 47
COc1ccc(-c2ccc(C(=O)Nc3cccc(C(C)=O)c3)c3occc23)c(C)c1 | -146 | x | -24 | 48 | -25 | 17
O=C(Nc1cccc(F)c1)N1CC(=O)N2[C@H](CO)[C@H](c3ccc(C#Cc4cccnc4)cc3)[C@H]2C1 | x | x | x | x | 29 | x
CNC(=O)/C(C#N)=C/c1cc(C)n(-c2ccc(N3CCOCC3)cc2)c1C | 1 | 2 | -12 | 21 | 4 | 16
CC(=O)c1ccc(Sc2nnnn2-c2ccccc2)c([N+](=O)[O-])c1 | -17 | -15 | 8 | 98* | 76* | 37
O=C(NCCNC(=O)c1ccco1)c1ccc(F)cc1 | -18 | -2 | 2 | 6 | 7 | 22
Cc1cccc(C)c1N1C(=O)CCC(C)(C)C1=O | -5 | 50* | -2 | 14 | 3 | 2
Cc1nc(-c2ccc(C(=O)Nc3ccccc3F)cc2)cs1 | -4 | 20 | 61* | 90* | 83* | 66*
Cc1ccc(NCc2nc3ccccc3n2C)cc1 | x | -46 | x | 66* | x | 49
CCN1CCN(Cc2ccc(NC(=O)c3ccc(C)c(NC(=O)C(=O)c4c[nH]c5ccccc45)c3)cc2C(F)(F)F)CC1 | 101* | 43*! | 59*! | -93 | 19 | -24
O=C(Nc1ccc(F)cc1)N1CC(=O)N2[C@@H](CO)[C@H](c3ccc(-c4ccc(F)cc4)cc3)[C@@H]2C1 | 101* | x | -3 | x | 19 | x
O=c1nc(N/N=C/c2c[nH]c3ccccc23)cn[nH]1 | -68 | -6 | -50 | -10 | -34 | -37
COc1ccc(CN(C)C[C@@H]2OCCCC[C@H](C)Oc3ccc(N(C)C)cc3C(=O)N([C@H](C)CO)C[C@@H]2C)cc1 | -7 | x | 17 | x | 8 | x
CC(=O)c1sc(NC(=O)CCS(=O)(=O)c2ccc(F)cc2)nc1C | 77* | 9 | -12 | 20 | -8 | -24
COC(=O)C1=C(C)N(Cc2cccc(C(F)(F)F)c2)C(=NCC2CC2)NC1c1cccc(Cl)c1 (stereo not drawn) | 44 | x | 22 | x | x | x
Cc1cccc(-c2ccc([C@H]3[C@H](CO)N4CCCCN(S(=O)(=O)c5ccccc5C)C[C@@H]34)cc2)c1 | 86* | x | 24 | x | 21 | x
O=C(NOCc1ccccc1)c1ccccc1 | -43 | 6 | -8 | 40 | 25 | -9
COc1ccc(F)cc1C1=CC(=O)C[C@H](c2ccc3c(c2)OCO3)C1 | -2 | 0 | 53* | -8 | 3 | 8
COc1ccc(C(=O)Nc2cccc(-c3ccc4nncn4n3)c2)cc1 | 5 | -2 | -2 | -13 | -8 | -23
CCc1cccc(CC)c1NC(=O)CSc1nc2ccc(N3C(=O)C4C5C=CC(C5)C4C3=O)cc2s1 (stereo not drawn) | 22 | 8 | x | 14 | x | 20
C[C@H]1CN([C@@H](C)CO)S(=O)(=O)c2ccc(-c3ccccc3)cc2O[C@@H]1CN(C)C(=O)C1CCC1 | x | x | 1 | x | 6 | x
Cc1noc(C)c1NC(=O)N(C)C[C@H]1Oc2ccc(NC(=O)CCC(F)(F)F)cc2CC(=O)N([C@@H](C)CO)C[C@H]1C | -14 | x | 9 | x | -16 | x
c1coc(-c2nc(-c3ccco3)c(-c3ccco3)nc2-c2ccco2)c1 | x | -4 | x | 81* | 15 | 4
COc1ccc2c(c1)[nH]c1c(N3CCN(Cc4ccc5c(c4)OCO5)CC3)ncnc12 | x | 22 | x | 100* | x | 66*
O=C(NCc1ccc2c(c1)OCO2)C(C(=O)c1ccccc1)n1cc(Cl)ccc1=O (stereo not drawn) | 85* | -17 | -5 | 13 | 0 | 7
Cc1noc(C)c1S(=O)(=O)N(C)C[C@H]1OCCCC[C@@H](C)Oc2ccc(NC(=O)Nc3ccc(F)cc3)cc2C(=O)N([C@@H](C)CO)C[C@H]1C | 27 | x | 0 | x | 9 | x
C[C@@H]1CCCCO[C@@H](CN(C)S(=O)(=O)c2ccc(F)cc2)[C@@H](C)CN([C@@H](C)CO)C(=O)c2cc(NC(=O)Nc3ccc(C(F)(F)F)cc3)ccc2O1 | 36 | x | -14 | x | 6 | x
Brc1ccc(-c2noc(-c3ccccn3)n2)o1 | -78 | -5 | 13 | 43 | 16 | -4
C[C@H]1CN([C@@H](C)CO)S(=O)(=O)c2ccc(-c3cccnc3)cc2O[C@@H]1CN(C)Cc1ccccn1 | x | x | 0 | x | 1 | x
